The values below come from PubChem BioAssay (NCI).

Compounds without any hit were thinned out: in the full panel of roughly 83,000, 20% have a hit.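 Step 1: grow cells in 96-well plates. Step 2: add test compound at a single concentration. Step 3: incubate 48 h. Step 4: record percent growth.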 The source made the active and inactive calls. How the source made its calls: active means growth percent below 10; inactive means the rest.

For the assay, the system named is CCRF-CEM leukemia. The assay can be described thus: NCI-60 one-dose screen, 48 h (100 = growth as untreated, 0 = no growth, -100 = all killed). The following applies: 10 µM unless noted.
On to `O=C(CCCCCCSc1nc(-c2ccc(Cl)cc2)cc(-c2ccc(Cl)cc2)n1)NO`, for which the growth was 5.2% (active).
To `O=C1CC(C(F)(F)F)Cc2nc3ccc(Br)cc3cc21` (configuration not stated) belongs 98.1% (inactive); to `COc1ccc(C2NC(=O)C(C#N)c3c2sc2c(F)cccc32)cc1` (configuration not stated), 44% (inactive).
To `CCCCCn1sc(=O)n(Cc2ccc(CNC(=O)OCc3ccc4cccc(O)c4n3)cc2)c1=O` belongs 7.05% (active); to `O=[N+]([O-])c1cccc(N=NNc2cccc([N+](=O)[O-])c2)c1`, 84.3% (inactive).
To `CCN(CC)CCCOc1ccc2c(c1)O/C(=C\c1cccc(OC)c1)C2=O` belongs 102% (inactive).
Take `O=C(OCc1ccc2c(Cl)cc(Cl)c(O)c2n1)N1CCNCC1`: the growth is 26.1% (inactive).
To `C=CCCCCOc1ccccc1-c1cnc(OCCCCC=C)n1C` belongs 80.9% (inactive); to `CSc1nc(=S)c2nc(SC)n(-c3ccccc3)c2[nH]1`, 82.5% (inactive); to `CC1Cc2c(Cl)ncnc2N(C)c2ccc(O)cc21` (configuration not stated), 82.5% (inactive).
To `Nc1nc(Nc2ccccc2)c2ncn(Cc3ccc4c(c3)OCO4)c2n1` belongs 66.8% (inactive).
Take `COc1ccc(-c2cc(-c3ccc(Cl)cc3)nc(SCCCCCCC(=O)NO)n2)cc1`: the growth was 3.36% (active).
To `COc1ccc(C(=O)CSc2nccc(Nc3ccc(C(=O)O)cc3)n2)cc1` belongs 105% (inactive); to `CC1(C)OC2[C@@H](CNC(=O)NC(=O)NC(=O)CI)O[C@@H](n3cnc4c(NC(=O)Nc5ccccc5)ncnc43)[C@H]2O1` (some centres not stated), -44% (active).
To `Cn1cc(-c2noc(-c3cn(C)c4ncc(F)cc34)n2)c2cc(Cl)ccc21` belongs 99.7% (inactive); to `COCCCNc1nc(NC(=O)c2cc(Br)cc(C(F)(F)F)c2)cc(-c2cccnc2)n1`, 80.8% (inactive); to `O=C(NCCCNC(=O)OCc1ccc2cccc(O)c2n1)OCc1ccc2cccc(O)c2n1`, 6.81% (active).
To `COc1cccc(-c2[nH]c(=S)ncc2C(=O)c2ccccc2)c1` belongs 93.7% (inactive); to `CCN(CCO)CCC(=O)c1ccc([N+](=O)[O-])cc1`, 124% (inactive); to `Cc1ccc(N)c(O)c1`, 77.9% (inactive).
Consider `CC(C)C1=NOC(=O)C1=Cc1cn(-c2ccccc2)nc1-c1ccc(Br)cc1`, for which the growth was 2.56% (active).
To `Cc1cc[n+](CCCCCCCCCC[n+]2ccc(C)cc2)cc1` belongs 99.1% (inactive).
To `C[C@@H](NC(=O)[C@@H](CC(=O)N1CCC(N2CCCCC2)CC1)N1C(=O)[C@@H](N2C(=O)OC[C@@H]2c2ccccc2)[C@H]1/C=C/c1cccc(Cl)c1)c1ccccc1` belongs 50.1% (inactive); to `C/C=C/C1OC23CCCCC2C(C#N)(C(=N)O3)C1(C#N)C#N` (configuration not stated), 81.2% (inactive).
As for `CCCOc1ccc(-c2nc(-c3ccc(N)cc3)cs2)cc1`, the growth was 85.6% (inactive).
In the case of `Cc1ccccc1OC(=O)c1cccc(Cl)c1`, the growth is 98% (inactive).
With `CC(C)c1ccc(C(=O)Nc2nc3ccc(O)cc3s2)cc1`, the growth is 29.2% (inactive).
To `COc1cc(-c2nc(SCCC(C)C)nc(Nc3ccc(S(N)(=O)=O)cc3)c2C#N)cc(OC)c1OC` belongs 14.1% (inactive); to `O=C(CSc1nc2ccc([N+](=O)[O-])cc2[nH]1)Nc1cccc(Cl)c1`, 16.4% (inactive).
To `COc1ccc2nc3cc(Cl)ccc3c(Nc3ccc(O)cc3)c2c1` belongs 23.9% (inactive); to `O=C(OCc1ccc2c(Cl)cc(Cl)c(O)c2n1)N1CCN(C(=O)c2cc3cc(F)ccc3[nH]2)CC1`, 13.4% (inactive).
To `COc1ccc(C(C(=O)O)c2ccc(OC)cc2)cc1` belongs 100% (inactive); to `O=C1COCCN1c1ccc(NCc2cn(Cc3ccc(F)cc3)c3ccccc23)cc1`, 92.9% (inactive).
Consider `O=C(Nc1cc(-c2cccnc2)nc(NCCCN2CCOCC2)n1)c1cc(Br)cc(C(F)(F)F)c1`, for which the growth was 42.8% (inactive).
For `CS(=O)(=O)c1cccnn1`, the growth is 84.9% (inactive).
To `C[C@]12CCc3c(ccc4cc(O)ccc34)[C@@H]1CC[C@H]2O` belongs 90.4% (inactive); to `CN(Cc1cccc(C(F)(F)F)c1)C(=O)[C@@H](CC(=O)N1CCC(N2CCCCC2)CC1)N1C(=O)[C@@H](N2C(=O)OC[C@@H]2c2ccccc2)[C@H]1/C=C/c1ccccc1`, 90.6% (inactive).
